The sample as a whole holds a higher share of hits than the screen did.
GIRK2 act = Activators of human GIRK2-containing channels. HEK293 GIRK2/NPY4 cells, thallium flux fluorescence. activation (% efficacy), % for hits at 37.5 µM. 34,000 tested, under 10 active. P48051;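 active = primary screen hit, no activity in plain HEK293 cells, and in GIRK2-only cells above 5% efficacy rising with concentration; inactive = the rest, including fluorescent compounds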;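 note: efficacy is normalized control-subtracted fluorescence 15 s after thallium addition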
GluA2 TARP mod = modulators of AMPA receptor GluA2-stargazin complexes; O88602+P19491; HEK293 GluA2+stargazin, membrane potential dye (FDSS), glutamate EC50; hits were called plate by plate, in both directions; calls only at 30 µM; 40,000 tested, 3.5% active;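 active = any of four per-well response measures lying three or more SD from its plate-wide compound average, in either direction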
Target sequence (O88602 whole entry, looked up): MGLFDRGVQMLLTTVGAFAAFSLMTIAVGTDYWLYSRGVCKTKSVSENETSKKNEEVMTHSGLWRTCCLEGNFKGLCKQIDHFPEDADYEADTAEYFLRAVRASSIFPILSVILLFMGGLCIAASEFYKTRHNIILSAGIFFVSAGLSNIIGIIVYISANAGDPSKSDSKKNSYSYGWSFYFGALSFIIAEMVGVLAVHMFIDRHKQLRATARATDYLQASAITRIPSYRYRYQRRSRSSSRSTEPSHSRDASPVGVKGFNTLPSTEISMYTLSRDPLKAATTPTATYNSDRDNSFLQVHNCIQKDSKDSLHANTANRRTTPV
Target sequence (P19491 whole entry, looked up): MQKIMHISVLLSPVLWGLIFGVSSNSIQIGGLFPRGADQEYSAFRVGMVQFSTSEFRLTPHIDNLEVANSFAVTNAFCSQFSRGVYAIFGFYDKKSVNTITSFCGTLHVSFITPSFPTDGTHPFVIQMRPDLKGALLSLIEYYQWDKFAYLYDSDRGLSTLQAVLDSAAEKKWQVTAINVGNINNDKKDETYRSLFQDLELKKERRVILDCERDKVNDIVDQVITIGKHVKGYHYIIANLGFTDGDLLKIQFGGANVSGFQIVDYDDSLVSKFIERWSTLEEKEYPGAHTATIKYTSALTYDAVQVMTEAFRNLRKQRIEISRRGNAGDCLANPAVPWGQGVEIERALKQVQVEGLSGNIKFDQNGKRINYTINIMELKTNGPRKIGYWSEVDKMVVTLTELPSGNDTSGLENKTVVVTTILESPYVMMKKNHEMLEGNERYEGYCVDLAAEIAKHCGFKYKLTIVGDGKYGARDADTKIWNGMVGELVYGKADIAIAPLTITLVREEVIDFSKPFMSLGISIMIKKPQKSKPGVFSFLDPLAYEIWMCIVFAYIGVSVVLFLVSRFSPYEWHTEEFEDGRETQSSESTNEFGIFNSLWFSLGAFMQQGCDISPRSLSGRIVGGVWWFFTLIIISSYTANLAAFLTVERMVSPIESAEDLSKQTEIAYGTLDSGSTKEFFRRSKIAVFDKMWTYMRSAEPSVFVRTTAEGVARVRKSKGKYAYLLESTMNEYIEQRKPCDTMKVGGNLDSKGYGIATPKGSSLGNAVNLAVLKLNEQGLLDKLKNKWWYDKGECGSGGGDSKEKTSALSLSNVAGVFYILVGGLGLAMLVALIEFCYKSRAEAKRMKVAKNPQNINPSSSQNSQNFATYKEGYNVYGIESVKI
Calls only; . = inactive; / = no result given; + = active, no number.

SMILES | GIRK2 act | GluA2 TARP mod
Cc1ccc(NCCn2c(C)cn3c4c(=O)n(C)c(=O)n(C)c4nc23)cc1 | / | .
COc1ccc(-c2nn(C)c(=O)c3ccccc23)cc1CNC(=O)COc1cccc(C)c1 | / | +
CCC(C)NC(=O)c1cc2cc(Br)cc(OC)c2oc1=O (stereo not given) | . | .
COc1ccccc1NC(=O)c1ccc(S(=O)(=O)N(C)C2CCCCC2)cc1 | / | .
COc1ccc(Nc2cc(C)nc(-n3cc([N+](=O)[O-])cn3)n2)cc1OC | . | .
CCCn1c(C2CC(=O)N(CCc3ccccc3)C2)nc2ccccc21 (stereo not given) | / | +
COc1cc(S(=O)(=O)N2CCN=C2c2ccccc2)c(OC)cc1Cl | / | .
O=C(Nc1cccnc1)c1ccc(S(=O)(=O)NCc2cccs2)o1 | . | .
COc1cccc(C(CNC(=O)C2CCCCC2)N2CCOCC2)c1 (stereo not given) | / | +
COc1ccc(CCNC(=O)CC2CCCCN2S(=O)(=O)c2ccc(Cl)cc2)cc1 (stereo not given) | / | +
CCNC(=O)C1CCN(c2cc(SCC(=O)Nc3ccc(F)c(Cl)c3)ncn2)CC1 | . | .
COc1cccc(C(CNC(=O)c2ccc([N+](=O)[O-])cc2)N2CCOCC2)c1 (stereo not given) | . | .
Cc1cc(C)c(C)c(OCC(O)CN2CC(C)CC(C)C2)c1 (stereo not given) | . | +
O=S(=O)(Cc1ccccc1)NCC1CCN(Cc2ccco2)CC1 | . | /
COc1ccccc1OCC(O)CN1C(C)(C)CC(O)CC1(C)C (stereo not given) | . | .
COc1ccc(C)cc1NC(=O)CSc1ccc(NC(=O)c2ccccc2)nn1 | . | .
O=C(Cn1c2c(c3ccccc31)CCC2)NCC1CCS(=O)(=O)C1 (stereo not given) | . | +
Cc1ccc(Nc2cc(C)nc(Nc3ccc(NC(=O)c4ccc5c(c4)OCO5)cc3)n2)cc1 | / | .
CC(C)OC(=O)C1(C(=O)OC(C)C)CC(CO)(CO)C1 | / | .
O=C(CSc1ccc(-c2ccc3ccccc3c2)nn1)NCc1ccc2c(c1)OCO2 | . | .
COc1ccc(CCNC(=O)CC2CCCCN2S(=O)(=O)c2ccc(OC)cc2)cc1 (stereo not given) | / | .
COc1cc(C)c(C)cc1S(=O)(=O)Nc1ccc(N2CCCCC2=O)c(C)c1 | . | .
NC(=O)CSc1nc(-c2ccccc2)c(NC(=O)c2ccccc2)s1 | . | .
Cc1cccc(CC(=O)Nc2ccc3c(c2)CC(=O)N3C)c1 | / | .
Cc1ccc(-n2ccnc2N2CCN(C(=O)CCCc3ccccc3)CC2)cc1 | . | +
SMILES | GIRK2 act | GluA2 TARP mod
CC(C)S(=O)(=O)c1ccc(CC(=O)Nc2cc(-c3cccs3)nn2CCO)cc1 | . | .
Cc1cc(NC(=O)CSc2nnnn2-c2ccc(C(C)C)cc2)no1 | . | .
COc1nn(C)cc1C(=O)NCC(=O)Nc1ccc(F)c(C(F)(F)F)c1 | . | +
CC1=C(C(=O)Nc2cccc(C(F)(F)F)c2)C(c2ccc(C)cc2)C2=C(CCCC2=O)N1 (stereo not given) | / | +
O=C(NCCn1ncc2c(N3CCOCC3)ncnc21)C1COc2ccccc2O1 (stereo not given) | / | .
CCn1c(=O)c(C(=O)Nc2ccccc2C(F)(F)F)cc2cccnc21 | . | .
O=C(NCC1CCN(Cc2ccccc2)CC1)C(=O)Nc1ccc2c(c1)OCO2 | . | +
COc1ccc(Cl)cc1NC(=O)NCC1CCN(S(C)(=O)=O)CC1 | . | .
O=C(CCSc1ccc(Cl)cc1)Nc1nnc(-c2ccccn2)o1 | . | .
Cc1ccc(C)c(Sc2cc(N3CCC(C(=O)NCC4CCCO4)CC3)ncn2)c1 (stereo not given) | . | +
Cc1csc(C(=O)Nc2ccc(CC(=O)NC(C)(C)CO)cc2)c1 | . | /
O=C(c1ccco1)N1CCN(c2cc(=O)n(C3CCCCC3)c(=O)[nH]2)CC1 | . | .
COc1ccc(-n2nnnc2SC(C)C(=O)Nc2ccccc2OC)cc1 (stereo not given) | / | +
Cc1c(C)n2c3c(=O)n(CC(N)=O)c(=O)n(C)c3nc2n1C1CCCCC1 | / | +
Cc1ccccc1-c1ccc(SCC(=O)NCc2ccc3c(c2)OCO3)nn1 | . | +
COc1ccccc1NC(=O)NCCc1csc2nc(-c3cccs3)nn12 | . | .
O=C(NCc1ccc2c(c1)OCO2)C(=O)NCC(O)C1CCCCC1 (stereo not given) | . | /
CCCNC(=O)Cn1nc2c(c1NC(=O)C1(c3ccc(Cl)cc3)CCCC1)CSC2 | . | .
Cn1cccc1C(CNC(=O)c1ccc(F)cc1)N1CCOCC1 (stereo not given) | . | +
COc1ccccc1OCC(O)CN1CC(C)CC(C)C1 (stereo not given) | . | .
CCOC(=O)Nc1cccc(N2CCCCC2=O)c1 | . | .
O=C(c1ccco1)N1C(=O)c2cccc3c(S(=O)(=O)N4CCCCC4)ccc1c23 | . | /
Cn1cccc1C(CNC(=O)C(=O)NCc1ccc(F)cc1)N1CCOCC1 (stereo not given) | . | .
Cc1ccc(C)c(CN2C(=O)N(c3cc(C)ccc3C)C3CS(=O)(=O)CC32)c1 (stereo not given) | / | +
